Reference: PubChem BioAssay AID1159580 (chemical genetic matrix, 2015)
Where “and” joins values, the source holds several entries; their conditions need not be identical. Identical values can stand only once. In all, about 5,500 compounds went through this assay and about 2,000 (36%) were called active. Inconclusive results (about 18%) are left out. Rule as the data show it: active = normalized growth mostly below about 0.91 (no sharp cut-off); inconclusive = no clear call, values can overlap the other calls; inactive = mostly above about 0.92. Some of the results follow.

Experiment: chemical genetic growth profiling, strain panel (AID 1159580);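 also: tested at 20 µM; growth read once vehicle control cultures reached saturation at 30 °C; 1 = growth at the plate median or of vehicle wells; lower values mean less growth of the strain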
Settings: S. cerevisiae deletion strains, growth OD

Measured: normalized growth

C[C@]12CCC(=O)C=C1C=CC1C2CC[C@@]2(C)C1CC[C@@]2(O)CCC(=O)O (stereo partly specified)
inactive: locus YAL013W, strain DEP1, hits give low values 1 | locus YAL021C, strain ccr4, hits give low values 1.02 | locus YAL026C, strain drs2, hits give low values 1.01 | locus YAL030W, strain snc1, hits give low values 1.02 | locus YBL061C, strain skt5, hits give low values 1.03 | locus YBR009C, strain hhf1, hits give low values 0.997 | locus YBR021W, strain FUR4, hits give low values 0.985 | locus YBR023C, strain chs3, hits give low values 1.02 | locus YBR171W, strain sec66, hits give low values 1.03 | locus YBR229C, strain ROT2, hits give low values 0.991 | locus YBR231C, strain swc5, hits give low values 1.01 | locus YBR279W, strain paf1, hits give low values 1.03 | locus YCL011C, strain gbp2, hits give low values 1.03 | locus YCL016C, strain dcc1, hits give low values 1.01 | locus YCL029C, strain bik1, hits give low values 0.963 | locus YCL069W, strain vba3, hits give low values 1.04 | locus YCR088W, strain abp1, hits give low values 1.03 | locus YDL005C, strain med2, hits give low values 1.03 | locus YDL035C, strain GPR1, hits give low values 1.02 | locus YDL040C, strain nat1, hits give low values 1.04 | locus YDL074C, strain BRE1, hits give low values 0.969 | locus YDL101C, strain DUN1, hits give low values 0.982 | locus YDL134C, strain PPH21, hits give low values 0.99 | locus YDL185W, strain tfp1, hits give low values 0.982 | locus YDL192W, strain arf1, hits give low values 0.997 | locus YDR001C, strain nth1, hits give low values 1.01 | locus YDR069C, strain doa4, hits give low values 1.01 | locus YDR101C, strain arx1, hits give low values 0.98 | locus YDR137W, strain rgp1, hits give low values 0.986 | locus YDR150W, strain NUM1, hits give low values 1 | locus YDR159W, strain sac3, hits give low values 0.982 | locus YDR162C, strain NBP2, hits give low values 1 | locus YDR195W, strain ref2 1.02 | locus YDR297W, strain sur2, hits give low values 1.02 | locus YDR318W, strain mcm21, hits give low values 0.986 | locus YDR334W, strain swr1, hits give low values 1.04 | locus YDR335W, strain msn5, hits give low values 1.03 | locus YDR388W, hits give low values 0.988 | locus YDR392W, strain spt3, hits give low values 0.978 | locus YDR502C, strain sam2, hits give low values 0.989 | locus YEL003W, strain gim4, hits give low values 1.02 | locus YEL037C, strain rad23, hits give low values 1.04 | locus YEL061C, strain CIN8 (second series), hits give low values 1.02 | locus YEL061C, strain CIN8, hits give low values 0.999 | locus YER015W, strain faa2, hits give low values 1.04 | locus YER016W, strain bim1, hits give low values 1 | locus YER110C, hits give low values 0.986 | locus YER111C, strain swi4, hits give low values 1.03 | locus YER155C, strain BEM2 (second series), hits give low values 1.02 | locus YER155C, strain BEM2, hits give low values 0.986 | locus YER167W, strain BCK2, hits give low values 1.01 | locus YFR010W, strain ubp6, hits give low values 1.04 | locus YGL078C, strain dbp3, hits give low values 0.983 | locus YGL086W, strain mad1, hits give low values 1 | locus YGL167C, strain pmr1, hits give low values 1.02 | locus YGL173C, strain kem1, hits give low values 1.01 | locus YGL227W, strain vid30, hits give low values 1.01 | locus YGL240W, strain doc1, hits give low values 0.968 | locus YGL248W, strain PDE1, hits give low values 0.994 | locus YGL253W, strain hxk2, hits give low values 1.03 | locus YGR078C, strain PAC10, hits give low values 0.987 | locus YGR135W, strain pre9, hits give low values 0.988 | locus YGR229C, strain SMI1, hits give low values 1.03 | locus YGR252W, strain gcn5, hits give low values 1.07 | locus YHR013C, strain ard1, hits give low values 1.02 | locus YHR027C, strain rpn1, hits give low values 1.02 | locus YHR030C, strain SLT2, hits give low values 0.996 and 1.06 | locus YHR079C, strain IRE1 (second series), hits give low values 0.991 | locus YHR079C, strain IRE1, hits give low values 1.08 | locus YHR094C, strain hxt1, hits give low values 0.993 | locus YHR129C, strain ARP1, hits give low values 0.986 | locus YHR142W, strain chs7, hits give low values 1.05 | locus YHR200W, strain rpn10, hits give low values 0.984 | locus YIL066C, strain RNR3, hits give low values 0.982 | locus YIL073C, strain SPO22, hits give low values 0.975 | locus YIL125W, strain kgd1, hits give low values 1.01 | locus YIR030C, strain dcg1, hits give low values 0.991 | locus YJL092W, strain hpr5, hits give low values 1.03 | locus YJL095W, strain BCK1 (second series), hits give low values 1.03 | locus YJL095W, strain BCK1, hits give low values 0.956 and 1.05 | locus YJL115W, strain asf1, hits give low values 1.03 | locus YJL129C, strain trk1, hits give low values 1.06 | locus YJL134W, strain LCB3, hits give low values 0.997 | locus YJL154C, strain vps35, hits give low values 1.01 | locus YJL164C, strain tpk1, hits give low values 1.01 | locus YJL166W, strain qcr8, hits give low values 0.996 | locus YJL168C, strain set2, hits give low values 0.987 | locus YJL187C, strain SWE1 (second series), hits give low values 0.971 | locus YJL187C, strain SWE1, hits give low values 1.03 | locus YJR043C, strain POL32, hits give low values 0.974 | locus YJR066W, strain TOR1, hits give low values 0.976
